# From PubChem BioAssay (EPA / NIEHS)
# Results filed as inconclusive are left out. Active and inactive are the calls of the source. Rule for the calls: active = hit-call score of the fitted dose curve at least 0.9, where 1 is the maximum; inconclusive = response in the unintended direction; inactive = score below 0.9.
# Test: CCTE_Shafer_MEA_acute_LDH: CCTE's Lactate Dehydrogenase Assay for Cytotoxicity in the Neural Acute Assay, Shafer Lab (AID 2284086);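 note: active means LDH release rises above DMSO vehicle level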
# Protocol: CCTE_Shafer_MEA_acute assay is conducted using Axion Biosystems 48 well microelectrode array (MEA) plates and Maestro recording system. Each well of the MEA plate contains a grid of 16 microelectrodes embedded in the culture surface. Electrically active cells, such as neurons, can be cultured over the electrodes, and electrical activity in these cells can be recorded extracellularly. The spontaneous firing of neurons is captured from each electrode on a microsecond timescale providing both temporally and spatially precise data. […] The CCTE_Shafer_MEA_acute assay uses primary cultures of rat cortical neurons. As these cultures mature over time, neural networks develop functional activity and form cohesive networks in which electrical activity can be highly coordinated. Baseline 40-minute recordings are made on days post-plating 13 or 15, followed by a secondary 40-minute recording after chemical exposure.CCTE_Shafer_MEA_acute_LDH is a component of the CCTE_Shafer_MEA_acute assay. It measures the lactate dehydrogenase enzyme activity using spectrophotometry.Data from the assay component CCTE_Shafer_MEA_acute_LDH was analyzed into 1 assay endpoint. This assay endpoint, CCTE_Shafer_MEA_acute_LDH, was analyzed in the positive analysis fitting direction relative to DMSO as the negative control and baseline of activity. Using a type of viability reporter, gain-of-signal activity can be used to understand cell viability.
# Immediately following the 40 min recording in the presence of compounds, 50 uL of media was removed from each well and transferred to a sterile 96-well plate. This was used to determine LDH released from cells during compound exposure using a kit from Promega where absorbance was determined in a Molecular Devices VersaMax plate reader at 490 nm.
row,Compound,outcome
1,CCOC(=O)c1ccccc1C(=C1C=C(Br)C(=O)C(Br)=C1)c1cc(Br)c(O)c(Br)c1,inactive
2,C=C[Si](OC(C)=O)(OC(C)=O)OC(C)=O,inactive
3,CCCCC(CC)COC(=O)c1ccccc1O (stereo unspecified),inactive
4,CCO[Si](C)(OCC)OCC,inactive
5,CO[Si](OC)(OC)c1ccccc1,inactive
6,O=C(c1ccc(O)cc1)c1ccc(O)cc1O,inactive
7,CN1C(=O)N(C)C(O)C1O (stereo unspecified),inactive
8,CCCCC(CC)COCC1CO1 (stereo unspecified),inactive
9,Nc1ncn([C@@H]2O[C@H](CO)[C@@H](O)[C@H]2O)c(=O)n1,inactive
10,O=C1CCCN1CCO,inactive
11,Nc1ccc(N)c(Cl)c1,inactive
